# Compound activity: PubChem, National Center for Advancing Translational Sciences (NCATS)
# Only some compounds are listed: those with a hit (about 3.8% of all), similar ones and a draw of the others.
# ATXN2 expr inh = reduces ATXN2 reporter expression in HEK-293 cells; HEK-293 ATXN2-luciferase reporter, luminescence, 24 h; Potency, µM (series often up to 57 µM), for inactives: at the highest dose activity change, negative = inhibition, most hits filed as inhibitors; 360,000 compounds, 0.72% hits; further: on the % scale 0 is the no-effect control and ±100 the full control effect; nearly all actives have a fitted effect of over 55% in size
#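 ATXN2-luciferase reporter cells (luciferase flanked by upstream and downstream ATXN2 gene portions) were treated 24 h at 37 °C with compounds at up to 57 uM. SteadyGlo luminescence gave expression; GF-AFC fluorescence gave viability.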
# ATXN viability = viability counter-screen for ATXN expression inhibitors. 400,000 compounds, 0.49% hits. Potency, µM (highest dose often 56.7 µM), actives largely listed as cytotoxic. S2 cells (HEK-293 line with an ATXN2-luciferase reporter) viability, CellTiter-Fluor protease fluorescence, 24 h; further: nearly all actives have a fitted effect of over 40% in size
# TGFb inhibitor = TGF-b pathway inhibition | HepG2 CAGA-GFP TGF-b/SMAD3 reporter, GFP fluorescence, 18 h; TGF-beta stimulated, 500 pg/mL final | Potency, µM (doses to about 46.1 µM), inactives show top-dose activity, negative = inhibition, usual class: inhibitors | 410,000 compounds, 1.2% hits | AID 588855; further: on the % scale 0 is the no-effect control and ±100 the full control effect; nearly all actives have a fitted effect of over 65% in size
#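 GFP signal (ex488/em500-530) from TGF-beta-stimulated HEPG2 CAGA-GFP cells, 500 pg/mL final, 18 h at 37 degrees C in DMEM plus 1% FBS, normalized to unstimulated and DMSO-stimulated controls.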
# HepG2 viability = counter-screen for TGF-b inhibitors: cytotoxicity in HepG2 cells; HepG2 CAGA-GFP viability, ATP luminescence, 18 h; AID 588856; 410,000 compounds, 0.76% hits; Potency, µM (titrated, usually from 46.1 µM), without a hit: at the top dose activity change, negative = cytotoxicity, actives largely listed as cytotoxic
#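 HepG2 CAGA-GFP cells (1000/well, DMEM with 1% FBS) received compound, then TGF-beta at 500 pg/mL final, and were incubated 18 hours at 37 degrees C. Viability was read by CellTiter-Glo luminescence. Media-only wells were set as complete cell-killing and DMSO as no toxicity.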
# HT1080 IDH1KD tx = HT-1080 IDH1 knockdown cell toxicity (counter line); Potency, µM (doses to about 46.1 µM), for inactives: at the top dose activity, negative = toxicity, actives largely listed as cytotoxic; HT-1080 IDH1 knockdown viability, ATP luminescence, 48 h; AID 686971; 360,000 compounds, 2% hits;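 further: 0% = DMSO wells and -100% = cell-free medium wells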
#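 Viability of IDH1-knockdown HT-1080 fibrosarcoma cells was assessed by CellTiter-Glo after 48 h at 37 °C with titrated compound; concentration-effect curves were classified by fit quality and response size.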
# HT1080-NT tox = kills 2HG-producing HT-1080-NT fibrosarcoma cells. HT-1080-NT fibrosarcoma viability, CellTiter-Glo ATP luminescence, 48 h. Potency, µM (highest dose often 46.1 µM), inactives show top-dose activity, negative = less viability, actives largely listed as cytotoxic. 360,000 compounds, 1.6% hits. AID 686970;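 further: NT is the 2HG producing partner of a matched IDH1 knockdown line; 0% = DMSO-treated cells and -100% = media-only wells without cells; nearly all actives have a fitted effect of over 55% in size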
#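 750 cells/well, RPMI + 5% FBS; 2 h settle, compound pin-transfer, 48 h at 37 degrees C. CellTiter-Glo 10 min RT, luminescence. Normalized to DMSO and media-only wells.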
# * hit, by the source's call; i = inactive; ? = inconclusive; / = not tested or not shown; [ ] = another dose, or the depositor's remark. The call rests on the fitted dose curve; in most records, active means well fitted curve in the direction sought with a large enough effect; inconclusive means small, poorly fitted or top-dose-only effect, or another doubt; inactive means no such curve, though single readings can be large; an effect the other way counts as inactive or inconclusive. Potency means the concentration at half of the fitted maximal effect.
SMILES,ATXN2 expr inh,ATXN viability,TGFb inhibitor,HepG2 viability,HT1080 IDH1KD tx,HT1080-NT tox
Cn1ccc2cc(S(=O)(=O)N3CCCN(C(=O)Nc4ccccc4Br)CC3)ccc21,9%,i,-32%,-7%,/,/
CCc1cccc(CC)c1NC(=O)c1c(C)oc2ccc(O)c(CN3CCCC3)c12,-25%,16µM*,-10%,-29%,/,/
CCc1ccccc1NC(=O)CN1C(=O)C2CCCN2c2ccc(S(=O)(=O)N(CC)CC)cc21 (stereo not drawn),/,/,-20%,-29%,/,/
O=C(CNS(=O)(=O)c1ccc([N+](=O)[O-])cc1)N/N=C/c1ccc(O)cc1O,24µM*,i,-1%,-32%,?,?
Cc1cccc2c1-c1sc(C(=O)NCCCN3CCN(c4cccc(Cl)c4)CC3)cc1CO2,?,?,13µM*,-86%,/,/
CCN(CC)S(=O)(=O)c1ccc(C(=O)Nc2cccc(C)c2)cc1,27%,i,43%,8%,-3%,-15%
C(=Nc1ccc2ccccc2n1)c1cccnc1,/,/,-4%,-14%,/,/
CC1CCc2c(sc(NC(=O)c3cc(-c4cccc(Cl)c4)on3)c2C(N)=O)C1 (stereo not drawn),-6%,i,-4%,-24%,/,/
O=C(Nc1ccc(Cl)cn1)c1ccccc1[N+](=O)[O-],-3%[11.3 µM],i,4%,7%,18µM*,?
Cc1cccc(Nc2nnc(SCC(=O)NC(=O)Nc3ccc4c(c3)OCCO4)s2)c1,?,i,3%,-6%,?,23µM*
Cc1ccc(NC(=O)COc2ccccc2C(N)=O)cc1S(=O)(=O)N1CCCCCC1,?,15µM*,?,-18%,-22%,-13%
OCC1(Cc2cccc(C(F)(F)F)c2)CCN(Cc2cc3ccccc3o2)CC1,-22%,i,?,i,18µM*,21µM*
OC[C@@H]1CN(Cc2ccc(-c3ccccc3)cc2)C[C@H](n2cnc3c(NCc4ccco4)ncnc32)O1,?,?,?,-27%,18µM*,21µM*
C[C@@H]1CN([C@H](C)CO)C(=O)CCCn2nncc2CO[C@@H]1CN(C)S(=O)(=O)c1cn(C)cn1,-10%,i,-22%,11µM*,-3%,-8%
COc1ccccc1OC(C)C(=O)Nc1ccc(-c2nc3ccccc3s2)cc1 (stereo not drawn),50%,i,-11%,3%,/,/
CCCC(c1c(C)n(C)n(-c2ccccc2)c1=O)c1c(C)n(C)n(-c2ccccc2)c1=O,-1%,i,-6%,11µM*,?,2%
COc1ccc(CNc2ncnc3cc(Cl)ccc23)cc1OC,-35%,i,?,-26%,-23%,-18%
CC/C(C)=N/Nc1cccc([N+](=O)[O-])c1,?,i,-8%,-4%,9.2µM*,?
Cc1cccc(N2C(=O)CC(Sc3nc(C)c4c(n3)CCCC4)C2=O)c1 (stereo not drawn),-3%,i,1%,1%,10µM*,7.1µM*
CCOC(=O)c1ccc2c(c1)N(CC(=O)Nc1ccc(CC)cc1)C(=O)c1ccccc1S2,11%,i,3%,-1%,/,/
Cc1cc(SCC(=O)c2ccc(O)c(O)c2)n2nc(C)c(-c3ccccc3)c2n1,?,?,18µM*,-28%,9.2µM*,8.2µM*
CCOC(=O)N1CCN(c2ncc3c(n2)CC(c2ccc(OC)c(OC)c2)CC3=O)CC1 (stereo not drawn),-7%,i,1%,6%,/,/
CCN1C=CC(=C2C(=O)c3ccccc3C2=O)C=C1,1.1µM*,?,-6%,-81%,11µM*,10µM*
CN(C)CCN1C(=O)C(=O)/C(=C(/O)c2ccc(S(=O)(=O)N3CCOCC3)cc2)C1c1ccc(F)cc1 (stereo not drawn),1%,i,-4%,13µM*,9%,8%
